Data published in PubChem BioAssay (NCI).
Several values for one entry are separate records, joined by “and”; a condition that tells them apart may be missing. Equal values may be shown once. This is part of a sample that, as a whole, favours compounds with a hit. Of some 83,000 tested, about 20% had one in any assay.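 A percent growth of 40 corresponds to 60% growth inhibition; 0 means no net growth; -100 means all cells died. Active threshold: below 10.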 Activity calls are given as the source filed them.

Each compound was assayed on MDA-MB-468 breast (assay: NCI-60 one-dose screen, 48 h (100 = growth as untreated, 0 = no growth, -100 = all killed)). Conditions: 10 µM unless noted.
`COc1ccc(/C=C/C(=O)NCC(C)O)cc1` (centres undefined) was tested, and the growth was 94.2% (inactive).
With `CCCCCCCCCCCC[n+]1ccc(C(N)=O)cc1` the growth was -42.1% (active).
In the case of `O=C(/C(=N/O)c1ccccc1)c1ccccc1`, the growth is reported as 93.1% (inactive).
With `Cc1nn(-c2nc(-c3cc4ccccc4oc3=O)cs2)c(C)c1N=Nc1ccccc1` the growth was 103% (inactive).
With `CCCCn1c(-c2ccc(C(=O)O/N=C(\N)c3ccc4ccccc4c3)cc2)nc(-c2ccccc2)c1-c1ccccc1` the growth was 79.9% (inactive).
With `O=C(Nc1cccc(F)c1)Nc1cccc(Cl)c1` the growth was 90% (inactive).
In the case of `O=C1/C(=C\c2ccc(F)cc2)CN(C(=O)c2ccccc2F)C/C1=C\c1ccc(F)cc1`, the growth is reported as -74% (active).
With `CC(=O)NCCCS(=O)(=O)O` the growth was 113% (inactive).
For `C=C1C(=O)O[C@H]2[C@H]1CC/C(COC(=O)c1ccc(C(=O)O)s1)=C\CC[C@@]1(C)O[C@@H]21`, the growth was -46.7% (active).
For `N#CSCc1cc(Cl)c(CSC#N)cc1Cl`, the growth was 66% (inactive).
`CN1CCCC1=Nc1ccccc1` was tested, and the growth was 107% (inactive).
In the case of `COc1ncnc2c1ncn2C/C(Br)=C(\Br)CCl`, the growth is reported as 16.9% (inactive).
With `Cc1ccc(S(=O)(=O)OC2COCOC2C(OS(=O)(=O)c2ccc(C)cc2)C2OCOCC2OS(=O)(=O)c2ccc(C)cc2)cc1` (centres undefined) the growth was 108% (inactive).
In the case of `Cc1cc(-c2ccc(N(C)C)cc2)c2sc(=O)[nH]c2n1`, the growth is reported as 80% (inactive).
`Cc1ccc(NC(=O)c2sc3nc(C)c(Br)c(C)c3c2N)cc1` was tested, and the growth was 66.6% (inactive).
In the case of `CCOC(=O)c1c(NC(=O)C2CCCCC2C(=O)O)sc2c1CCCC2` (centres undefined), the growth is reported as 103% (inactive).
With `CCc1cc2c(c3ccc(C(=O)CBr)cc13)CCCC2` the growth was 111% (inactive).
In the case of `COc1ccc(-c2nc3ccc(-c4nnc(SCC(=O)Nc5ccc(C(=O)/C=C/c6ccc(Cl)cc6)cc5)o4)cc3[nH]2)cc1`, the growth is reported as 98.1% (inactive).
With `COc1ccc(OC)c(/C=C/C(=O)N/N=C/c2ccccc2)c1` the growth was 28.1% (inactive).
With `COc1ccc(Nc2nc(NCCNc3ccnc4cc(Cl)ccc34)nc(N3CCOCC3)n2)cc1` the growth was 23.9% (inactive).
`CCOC(C)(c1ccc(Cl)cc1)C1CCNCC1` (centres undefined) was tested, and the growth was 90.9% (inactive).
In the case of `Cc1cc(C)c2c(c1)N(C)c1ncnc(-n3c(C)nc4cc(C)ccc43)c1CC2C` (centres undefined), the growth is reported as 3.92% (active).
For `O=C1NC(=O)C(=Cc2cc(-c3ccc(Cl)cc3)n(-c3ccccc3)n2)C(=O)N1`, the growth was 87.3% (inactive).
`CCCCCCN1C(=O)C2=C(c3ccc(Cl)cc3)Nc3c(c(C)nn3-c3ccccc3)C2c2ccccc21` (centres undefined) was tested, and the growth was 84.5% (inactive).
With `COc1cc(C(=O)c2cc(C)c3[nH]c4ccc(O)cc4c3c2C)cc(OC)c1OC` the growth was -22.7% (active).
With `CN(C(=S)S(=O)(=O)C12CC3CC(CC(C3)C1)C2)c1ccccc1` the growth was 61.7% (inactive).
`CCCCCCNC(=O)Oc1ccc(/C(=C(/CC)Cc2ccccc2)c2ccc(OCCN(CC)CC)cc2)cc1` was tested, and the growth was 64.4% (inactive).
In the case of `COc1cc(/C=N/NC(=O)Cn2c(-c3ccc(C)o3)nc3ccccc32)ccc1OCc1ccccc1`, the growth is reported as 76.6% (inactive).
`Cc1cccc(NC(=O)[C@@H]2c3ccccc3C(=O)N(c3ccc(Cl)cc3)[C@H]2c2ccc(Cl)cc2)n1` was tested, and the growth was 17.7% (inactive).
With `CN(C)c1ccc(C(=C2C=CC(=[N+](C)C)C=C2)c2ccccc2Cl)cc1` the growth was -57.8% (active) and -84.2% (active).
In the case of `Nc1ccc(Sc2ccc3c4c2cccc4c(=O)n2c4ccccc4nc32)cc1`, the growth is reported as 43.5% (inactive).
In the case of `CN1CCN(Cc2ccc(NC(=O)c3cncc(C#Cc4cnc(N)cc4C#N)c3)cc2C(F)(F)F)CC1`, the growth is reported as -4.22% (active).
With `NS(=O)(=O)c1ccc(N2N=C(c3ccc(Br)cc3)CC2c2cn(-c3ccccc3)nc2-c2ccc(Cl)cc2)cc1` (centres undefined) the growth was 112% (inactive).
With `O=C(OCc1nc2nc(Cl)nc(N3CCOCC3)c2[nH]1)n1ccnc1` the growth was -26.9% (active).
In the case of `COc1ccc2c(c1)C=CC1(O2)Oc2ccc(OC)cc2C=C1C` (centres undefined), the growth is reported as 47.3% (inactive).
In the case of `Cc1ccc2c(n1)C(=O)C(Cl)=C(Nc1ccc(C#N)cc1)C2=O`, the growth is reported as 51.4% (inactive).
In the case of `CNC(=O)c1cc(-c2ccc(NC(=S)Nc3cccc(C(F)(F)F)c3)cc2)nc2cccnc12`, the growth is reported as 47.9% (inactive).
In the case of `O=C1Nc2cc(Cl)ccc2/C1=C\c1ccc(OCc2ccccc2)cc1`, the growth is reported as 98.5% (inactive).
With `CCC1(CC)NC(=O)c2c(c3ccc(Cl)c(Cl)c3n2C)C1C#N` (centres undefined) the growth was 106% (inactive).
